# Laboratory results reported in the supplement of paper PMC9925115.
# Where a name gives a salt, the structure may show the parent alone. ± gives the uncertainty stated by the source.
# Test system: FLX1
# Assay: cell viability z-score within plate (CellTiter-Glo), mean of 3 biological replicates; higher = higher viability relative to plate (less growth inhibition)
# Settings: 2 µM; time (hr): 120
# Procedure: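 FLX1 fibrolamellar carcinoma cells (DNAJB1-PRKACA fusion), 600 cells/well in 384-well plates, treated with a Selleck kinase inhibitor library (L1200) at 2 uM for 5 days (120 hr); viability by CellTiter-Glo. A z-score was computed within each plate and averaged over three biological replicates.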
row,SMILES,cell viability z-score within plate
1,CCN(CC)CCNC(=O)c1c(C)[nH]c(/C=C2\C(=O)Nc3ccc(F)cc32)c1C [Sunitinib Malate],-0.049 ± 0.26
2,COc1ccc(S(=O)(=O)N(CCO)c2ccccc2CN(C)C/C=C/c2ccc(Cl)cc2)cc1 [KN-93 Phosphate],0.23 ± 0.54
3,"CCCS(=O)(=O)Nc1ccc(F)c(C(=O)c2c[nH]c3ncc(-c4ccc(Cl)cc4)cc23)c1F [Vemurafenib (PLX4032, RG7204)]",-3.08 ± 1.3
4,O=C(/C=C/c1ccc2ccccc2n1)c1ccncc1,0.276 ± 0.49
5,O=C1NC(=O)C(c2cnc3ccccn23)=C1c1cn2c3c(cc(F)cc13)CN(C(=O)N1CCCCC1)CC2,1.17 ± 1.1
6,O=C(NC(NC(=S)Nc1ccc(F)c([N+](=O)[O-])c1)C(Cl)(Cl)Cl)C(c1ccccc1)c1ccccc1 (stereo not given),0.309 ± 0.51
7,COc1ncc(-c2ccc3nccc(-c4ccnnc4)c3c2)cc1NS(=O)(=O)c1ccc(F)cc1F,0.539 ± 0.32
8,O=C(O)c1ccc(Nc2ncc3c(n2)-c2ccc(Cl)cc2C(c2c(F)cccc2F)=NC3)cc1,1.2 ± 0.42
9,O=C(O)[C@]1(Cc2cccc(Nc3nccs3)n2)CC[C@@H](Oc2cccc(Cl)c2F)CC1,-1.08 ± 1
10,Nc1cccc(-c2cc3c(Oc4cccc(O)c4)ncnc3[nH]2)c1,-0.5 ± 0.21
11,O=C(Nc1ccc(OC(F)(F)F)cc1)c1sccc1NCc1ccnc2ccccc12,0.792 ± 0.22
12,CN1CCN(S(=O)(=O)c2ccc(-c3cnc(N)c(C(=O)Nc4cccnc4)n3)cc2)CC1,0.448 ± 0.3
13,Cc1c(F)cc(C(=O)NC2CC2)cc1-c1ccc(C(=O)NCC(C)(C)C)cn1,-0.342 ± 0.51
14,Cc1nc(Nc2ncc(C(=O)Nc3c(C)cccc3Cl)s2)cc(N2CCN(CCO)CC2)n1 [Dasatinib],-1.19 ± 0.2
15,O=c1cc(-c2cccc3c2Sc2ccccc2S3)oc(N2CCOCC2)c1,0.731 ± 0.28
16,C#Cc1cccc(Nc2ncnc3cc(OC)c(OCCCCCCC(=O)NO)cc23)c1,-0.217 ± 0.35
17,C[C@@]1(C(=O)Nc2ccc(F)nc2)CCCN1c1nc(Nc2cc(C3CC3)n[nH]2)c2cccn2n1,-1.16 ± 0.41
18,CS(=O)(=O)N1CCN(Cc2cc3nc(-c4cccc5[nH]ncc45)nc(N4CCOCC4)c3s2)CC1 [Pictilisib (GDC-0941)],1.08 ± 0.18
19,CNc1nc(Nc2cn(C(C)(C)C#N)nc2C)ncc1C(F)(F)F,0.707 ± 0.76
20,Cc1ccc(NC(=O)c2ccc(CN3CCN(C)CC3)cc2)cc1Nc1nc(-c2cccnc2)cs1 [Masitinib (AB1010)],-1.52 ± 1.2

row,SMILES,cell viability z-score within plate
1,O=C1NC(=O)[C@@H](c2cn3c4c(cccc24)CCC3)[C@@H]1c1c[nH]c2ccccc12 [Tivantinib (ARQ 197)],-1.26 ± 0.51
2,C=CC(=O)Nc1cccc(Oc2nc(Nc3ccc(N4CCN(C)CC4)cc3OC)ncc2Cl)c1,0.221 ± 0.37
3,C[C@]1(O)C[C@@H](c2nc(-c3ccc4ccc(-c5ccccc5)nc4c3)c3c(N)nccn32)C1 [Linsitinib (OSI-906)],0.624 ± 0.4
4,Cc1cc(C(C)Nc2ccccc2)c2nc(N3CCOCC3)cc(=O)n2c1 (stereo not given),-0.144 ± 0.28
5,Cc1nc(Nc2cnn(C3CCNCC3)c2)nc2c1N(C)C(=O)c1cc3ccccc3cc1N2C,1.62 ± 0.12
6,CNC(=O)c1cc(Oc2ccc(NC(=O)Nc3ccc(Cl)c(C(F)(F)F)c3)cc2)ccn1 [Sorafenib],-1.7 ± 1.3
7,CC(C)(C)c1cnc(CSc2cnc(NC(=O)C3CCNCC3)s2)o1,-1.06 ± 1.3
8,CN1CC[C@H](c2c(O)cc(O)c3c(=O)cc(-c4ccccc4Cl)oc23)[C@H](O)C1 [Flavopiridol (Alvocidib)],0.251 ± 0.25
9,O=S(=O)(c1cccc2cnccc12)N1CCCNCC1 [Fasudil (HA-1077) HCl],0.511 ± 0.42
10,COc1ccccc1-c1cc(Nc2cccc(CS(N)(=O)=O)c2)ncn1,0.545 ± 1.1
11,O=C1NC(=O)/C(=C/c2ccc(-c3ccc(F)cc3O)o2)S1,1.21 ± 0.57
12,COc1cc(Nc2ncc3c(n2)-c2ccc(Cl)cc2C(c2c(F)cccc2OC)=NC3)ccc1C(=O)O [Alisertib (MLN8237)],0.451 ± 0.63
13,Nc1ccc(C(=O)Nc2cccc(-c3nc(N4CCOCC4)c4oc5ncccc5c4n3)c2)cn1,0.775 ± 0.24
14,CO[C@H]1C[C@@H]2CC[C@@H](C)[C@@](O)(O2)C(=O)C(=O)N2CCCC[C@H]2C(=O)O[C@H]([C@H](C)C[C@@H]2CC[C@@H](OCCO)[C@H](OC)C2)CC(=O)[C@H](C)/C=C(\C)[C@@H](O)[C@@H](OC)C(=O)[C@H](C)C[C@H](C)/C=C/C=C/C=C/1C [Everolimus (RAD001)],-0.497 ± 1.1
15,CCOc1cc(N2CCC(O)CC2)ccc1Nc1ncc2c(n1)N(C)c1ccccc1C(=O)N2C,0.413 ± 1.6
16,Cc1cc(Nc2cc(N3CCN(C)CC3)nc(/C=C/c3ccccc3)n2)n[nH]1,0.628 ± 0.19
17,Nc1nc(N)c2nc(-c3cccc(O)c3)c(-c3cccc(O)c3)nc2n1,0.649 ± 0.23
18,Cc1cn(-c2cc(NC(=O)c3ccc(C)c(Nc4nccc(-c5cccnc5)n4)c3)cc(C(F)(F)F)c2)cn1 [Nilotinib (AMN-107)],0.322 ± 0.59
19,NC1(c2ccc(-c3nc4ccn5c(=O)[nH]nc5c4cc3-c3ccccc3)cc2)CCC1,-0.0746 ± 0.54
20,C=CC(=O)Nc1ccc2ncnc(Nc3cccc(Br)c3)c2c1,-1.55 ± 0.85
